TbREL1 inh – TbREL1 inhibition, primary screen; 89,000 tested, 0.49% active; inhibition, % at 9.66 µM; TbREL1 RNA ligation, FRET fluorescence;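 active = inhibition above the mean inhibition across all screened compounds plus 3 SD, cut at about 11% in these data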;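 note: 0% = plate median of test wells and 100% = NSC42067 control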
Target sequence (P86926 whole entry, looked up): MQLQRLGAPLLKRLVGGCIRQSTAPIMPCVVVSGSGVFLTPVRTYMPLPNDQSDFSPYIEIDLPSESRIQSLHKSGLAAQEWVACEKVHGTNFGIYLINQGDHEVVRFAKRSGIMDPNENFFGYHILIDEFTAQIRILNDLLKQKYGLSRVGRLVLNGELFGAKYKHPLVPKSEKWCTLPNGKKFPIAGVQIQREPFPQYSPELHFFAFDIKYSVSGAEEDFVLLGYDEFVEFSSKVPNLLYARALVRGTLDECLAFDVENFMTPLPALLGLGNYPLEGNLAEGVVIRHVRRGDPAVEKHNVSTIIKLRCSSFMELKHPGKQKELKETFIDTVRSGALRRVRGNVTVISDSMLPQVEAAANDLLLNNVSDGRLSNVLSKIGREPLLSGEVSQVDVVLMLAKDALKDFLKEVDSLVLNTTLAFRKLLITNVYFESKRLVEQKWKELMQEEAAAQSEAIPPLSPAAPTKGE
TbREL1 confirm – TbREL1 inhibition, confirmation; shares compounds with TbREL1 inh; TbREL1 RNA ligation, FRET fluorescence; inhibition, % at 9.66 µM; 390 tested, 37% active; AID 1117282;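 active = mean inhibition across replicates above a set limit taken from the earlier primary screen, cut at about 11% in these data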;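 note: 0% = REL1 with substrate and DMSO and 100% = REL1 plus control inhibitor NSC42067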
* = called active by the depositor. The sample as a whole holds a higher share of hits than the screen did.

SMILES	TbREL1 inh	others
O=C(OCC#CCSc1nnc(-c2cccc3ccccc23)o1)c1ccc(F)c(F)c1	5.3
Cn1c(=O)c2[nH]c(SCC(=O)NCCc3cccc(F)c3)nc2n(C)c1=O	2.2
Cc1nc2ccc(S(=O)(=O)NCC(=O)NCc3ccccc3Cl)cc2s1	-0.1
O=C(CSc1nnc(-c2ccccn2)n1-c1ccc(Cl)cc1)Nc1ccc(S(=O)(=O)Nc2nccs2)cc1	-2.9
O=C(OCCc1cc2ccccc2c(=O)o1)c1ccc(C(F)(F)F)cc1	0.3
COc1cc(-c2oc3cc(O)cc(O)c3c(=O)c2O[C@@H]2O[C@H](COC3O[C@@H](C)[C@H](O)[C@@H](O)[C@H]3O)[C@@H](O)[C@H](O)[C@H]2O)ccc1O (some centres undefined)	-4.1
C=CCc1c(C)nc2cc(-c3ccc(C)cc3)[nH]n2c1=O	-1.3
CC1=C(C(=O)N(C(C)C)C(C)C)CC(CC(=O)NCCc2ccccn2)C(=O)N1CCC1=CCCCC1 (centres undefined)	-4.1
COc1ccc(CC(N)c2csc(Nc3ccc(C(C)=O)cc3)n2)cc1 (centres undefined)	3.0
CCC(C(=O)NCc1ccco1)N(C(=O)CNS(=O)(=O)c1ccc(F)cc1)c1ccccc1F (centres undefined)	36.5*	TbREL1 confirm=1.9
C[C@@H](NCCCn1cnc2c(OCc3ccccc3)ncnc21)c1cccc2ccccc12	12.5*	TbREL1 confirm=13.1*
COC(=O)C1=C(C)N(Cc2ccc(C(F)(F)F)cc2)C(=NCc2ccccc2C(F)(F)F)NC1c1cccc(Cl)c1 (centres undefined)	15.9*	TbREL1 confirm=20.0*
COCCCNCCCOc1ccc(Cl)cc1Br	11.2*	TbREL1 confirm=6.3
COC(=O)C1=C(C)N(Cc2ccc(C(F)(F)F)cc2)C(=NCc2ccccc2C(F)(F)F)NC1c1ccccc1 (centres undefined)	12.6*	TbREL1 confirm=14.1*
O=c1c(-c2cccc([N+](=O)[O-])c2)[n+]([O-])c2ccccc2n1O	12.1*	TbREL1 confirm=4.5
COc1ccccc1C(=O)n1ccc2ccc(-c3ccc4ccn(Cc5ccccc5)c4c3)cc21	8.8
O=C(OCC#CCSc1nnc(-c2cccs2)o1)c1ccc(F)cc1	7.5
CC(C)(C)NC(=O)Cn1c(=O)oc2ccc(Cl)cc21	59.3*	TbREL1 confirm=5.2
C=CCc1ccc(OCCCOc2ccc(C)cc2OC)c(OC)c1	1.3
COc1cccc(C(=O)Nc2ccccc2F)c1	2.7
COc1cc(Br)cc2cc(C(=O)N3CCN(c4ccccn4)CC3)c(=O)oc12	1.2
COc1ccc(N)cc1C#N	-2.3
O=C(NNc1cc(N2CCCC2)nc(N2CCCC2)n1)c1ccc([N+](=O)[O-])cc1	-4.9
CCOc1ccc(-c2csc(N3CCC(C(N)=O)CC3)n2)cc1	2.5
COC(=O)[C@]12C[C@H](CC(=O)NCc3ccc(OC)c(OC)c3)C(=O)N(Cc3ccc4c(c3)OCO4)C1=C[C@H](C(C)C)O[C@@H]2C1CC1	-5.1
SMILES	TbREL1 inh	others
O=c1ccc(-c2ccc(S(=O)(=O)N3CCN(c4cccc(Cl)c4)CC3)o2)n[nH]1	1.4
COC(=O)c1ccc(NC(=O)COc2ccc(N(C)S(=O)(=O)c3ccc(C)cc3)cc2)cc1	0.0
CCOC(=O)C1=CC[C@@H](c2ccccc2)N(S(=O)(=O)c2ccc(C)cc2)[C@H]1C=C(C)C	-1.3
Cc1ccc(C(=O)N[C@@H](C)CN2C3=NC[C@H](C(C)C)N3C[C@H]2Cc2ccc(O)cc2)cc1Br	8.0
CC(C)(C)OC(=O)N1CCC(N[C@@H](Cc2ccccc2)C(=O)NCCc2c[nH]c3ccccc23)(C(=O)NC2CCCCC2)CC1	-5.3
CCCCN(C)C(=O)CN1C(=O)C2CCCCN2C(=O)c2ccccc21 (centres undefined)	6.2
COc1cccc(CNC(=O)c2cccc(NC(=O)CC3SC(N4CCCCC4)=NC3=O)c2)c1 (centres undefined)	5.3
Cc1cc2cc3c(cc2n2c(SCC(=O)Nc4nc(-c5ccccc5)cs4)nnc12)OCO3	7.1
Nc1ccc(Oc2ccc3c(c2)OCO3)cc1	-3.3
O=c1c2c([N+](=O)[O-])cc([N+](=O)[O-])cc2sn1Cc1ccccc1	-1.7
CCCCCCCCN1C(=O)[C@@H](CC(=O)NCCCC)C[C@@]2(C(=O)OC)C1=C[C@H](COCc1ccccc1)O[C@@H]2C	-0.9
CSCCC(NC(=O)COc1ccccc1)C(=O)N1CCN(c2ccccc2O)CC1 (centres undefined)	41.9*	TbREL1 confirm=3.0
COc1cc(C)c(NC(=O)COc2ccc3c(c2)CCC3)cc1OC	4.5
OCCOCCn1c(CCNc2nc(-c3ccc(F)cc3)cs2)nc2cc(C(F)(F)F)ccc21	-3.7
C#CCOCCOCCOCCNc1nc(N2CCN(C(=O)[C@H]([C@@H](C)CC)n3cc([C@@H](N)CC(C)C)nn3)CC2)nc(N2CCN(C(=O)[C@H](Cc3ccc(O)cc3)n3cc([C@@H](N)CC(C)C)nn3)CC2)n1	4.7
COC(CNC(=O)[C@H](Cc1ccccc1)NCC(=O)NC1CCCCC1)OC	4.9
CC(C)c1ccc(NC(=O)NCc2ccc3c(c2)OCO3)cc1	0.9
C=CCc1ccc(OCCCNCc2ccccc2)c(OC)c1	11.8*	TbREL1 confirm=9.6
Cn1c(-c2ccccc2)cc(=O)n1-c1ccccc1	-0.1
Cc1cccc2sc(N(CCCN(C)C)C(=O)c3ccc(C(=O)c4ccccc4)cc3)nc12	5.2
Cc1ccccc1CNC(=O)C(=O)NCC1OCCCN1S(=O)(=O)c1ccc(F)cc1C (centres undefined)	-2.1
Cc1c(NC(=O)C2CCCN(S(=O)(=O)c3ccc(Cl)s3)C2)c(=O)n(-c2ccccc2)n1C (centres undefined)	-1.2
COc1cc(NC(=O)c2csc(N)n2)cc(C(=O)Nc2cccc(C(F)(F)F)c2)c1	-2.1
C=Cc1ccc(Cn2c(C)c(C(=O)NCc3ccc(Cl)c(Cl)c3)sc2=O)cc1	2.1
Cc1nc2ccccc2n1CC(=O)c1ccc(O)c(O)c1	16.0*	TbREL1 confirm=15.5*
SMILES	TbREL1 inh	others
CC(C)C(N)c1csc(NC(=O)Nc2ccccc2C(C)(C)C)n1 (centres undefined)	13.3*	TbREL1 confirm=8.6
Nc1ccc2c3c(ccc([N+](=O)[O-])c13)CC2	-2.3
C[C@@H]1CN([C@H](C)CO)C(=O)CCCn2nncc2CO[C@@H]1CN(C)C(=O)C1CC1	-1.1
Cc1cc(C)n(CCN(C)C(=O)C2CCC(=O)N(CCN3CCOCC3)C2)n1 (centres undefined)	2.6
CCCCN(C)C(=O)c1ccc(Nc2nc(C(N)Cc3ccc(C(F)(F)F)cc3)cs2)nc1 (centres undefined)	17.4*	TbREL1 confirm=13.0*
C=CCNCCCCOc1c(Cl)cc(C)cc1Br	7.1
CN(C)[C@H]1CCN(c2ccc3c(c2)OCCCN(C2CC2)S3(=O)=O)C1	-0.1
COc1ccccc1/C=C/C(=O)NNC(=O)c1cccs1	11.5*	TbREL1 confirm=4.4
COc1cccc2cc(C(=O)N3CCN(c4ccccc4F)CC3)c(=O)oc12	6.0
CNC(=S)N/N=C/c1c(C(=O)OC)cnn1-c1ccc(Cl)cc1	0.1
CCn1c(COc2ccc(C)cc2)nnc1SCC(=O)c1ccc(-c2ccccc2)cc1	2.0
CCOc1cc(/C=N/Nc2nc(N3CCCC3)nc(N3CCCC3)n2)ccc1O	-5.7

Compound activity: PubChem, The Scripps Research Institute Molecular Screening Center
